Assay results published in the supplement of paper PMC11555231.

Each binder was assayed against PADI4, Q9UM07 (assay: log2 enrichment score relative to parent PADI4_3 peptide (binding to PADI4); higher = tighter binding than parent). Conditions: CaCl2: 10 mM.
Procedure: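 Deep mutational scan of the cyclic peptide PADI4_3 (ClAc-D-Tyr1 initiator, thioether-cyclised to Cys12, C-terminal Gly plus HA tag, mRNA-displayed). Positions 2-11 were each randomised by NNK codons; Met was reprogrammed as N-methyl-alanine (MeA). One round of equilibrium panning against bead-immobilised human PADI4 (100 nM, 10 mM CaCl2, RT). Log2 enrichment (bound/input frequency) relative to the parent sequence (0 = parent), mean of three independent selections.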

PADI4, Q9UM07, sequence (Q9UM07 whole entry): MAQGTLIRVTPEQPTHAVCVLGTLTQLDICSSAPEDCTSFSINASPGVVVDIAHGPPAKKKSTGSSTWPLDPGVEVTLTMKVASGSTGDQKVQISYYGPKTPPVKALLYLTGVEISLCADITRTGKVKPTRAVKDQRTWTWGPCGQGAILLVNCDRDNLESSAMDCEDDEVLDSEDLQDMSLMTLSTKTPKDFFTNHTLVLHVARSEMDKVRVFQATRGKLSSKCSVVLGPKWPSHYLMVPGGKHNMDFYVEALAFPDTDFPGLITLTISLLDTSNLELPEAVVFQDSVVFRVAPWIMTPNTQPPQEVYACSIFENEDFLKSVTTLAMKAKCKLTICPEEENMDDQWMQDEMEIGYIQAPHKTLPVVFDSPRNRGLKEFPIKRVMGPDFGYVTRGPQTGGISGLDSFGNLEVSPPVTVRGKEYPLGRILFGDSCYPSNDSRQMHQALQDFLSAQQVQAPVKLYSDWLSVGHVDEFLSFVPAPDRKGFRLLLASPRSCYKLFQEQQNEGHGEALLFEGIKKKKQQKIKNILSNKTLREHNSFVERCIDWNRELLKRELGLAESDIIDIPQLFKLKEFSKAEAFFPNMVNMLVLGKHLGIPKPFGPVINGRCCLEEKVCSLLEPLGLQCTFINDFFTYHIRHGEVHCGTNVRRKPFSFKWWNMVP

| Binder | log2 enrichment score |
| --- | --- |
| YRDLHYRHPKYCG [PADI4_3_H4L H4L] | -1.52 |
| YRDHVYRHPKYCG [PADI4_3_H5V H5V] | -3 |
| YRDHHVRHPKYCG [PADI4_3_Y6V Y6V] | -2.3 |
| YVDHHYRHPKYCG [PADI4_3_R2V R2V] | -1.2 |
| YRDHHYVHPKYCG [PADI4_3_R7V R7V] | -1.6 |
| YRDHHYRVPKYCG [PADI4_3_H8V H8V] | -3.3 |
| YRDHHYRHVKYCG [PADI4_3_P9V P9V] | -1.8 |
| YRDHHYRHPVYCG [PADI4_3_K10V K10V] | 2.58 |
| YRDHHYRHPKVCG [PADI4_3_Y11V Y11V] | -4.2 |
| YRVHHYRHPKYCG [PADI4_3_D3V D3V] | -3.7 |
| YRDVHYRHPKYCG [PADI4_3_H4V H4V] | -2.6 |
| YRDHPYRHPKYCG [PADI4_3_H5P H5P] | -3.95 |
| YRDHHPRHPKYCG [PADI4_3_Y6P Y6P] | -2.49 |
| YPDHHYRHPKYCG [PADI4_3_R2P R2P] | -2.67 |
| YRDHHYPHPKYCG [PADI4_3_R7P R7P] | -4.46 |
| YRDHHYRPPKYCG [PADI4_3_H8P H8P] | -4.28 |
| YRDHHYRHPKYCG [PADI4_3_P9P P9P] | 0 |
| YRDHHYRHPPYCG [PADI4_3_K10P K10P] | -3.67 |
| YRDHHYRHPKPCG [PADI4_3_Y11P Y11P] | -4.34 |
| YRPHHYRHPKYCG [PADI4_3_D3P D3P] | -2.96 |

| Binder | log2 enrichment score |
| --- | --- |
| YRDPHYRHPKYCG [PADI4_3_H4P H4P] | -2.66 |
| YRDHFYRHPKYCG [PADI4_3_H5F H5F] | -4.31 |
| YRDHHFRHPKYCG [PADI4_3_Y6F Y6F] | -0.749 |
| YFDHHYRHPKYCG [PADI4_3_R2F R2F] | -2.57 |
| YRDHHYFHPKYCG [PADI4_3_R7F R7F] | -0.962 |
| YRDHHYRFPKYCG [PADI4_3_H8F H8F] | -3.69 |
| YRDHHYRHFKYCG [PADI4_3_P9F P9F] | -2.05 |
| YRDHHYRHPFYCG [PADI4_3_K10F K10F] | -0.468 |
| YRDHHYRHPKFCG [PADI4_3_Y11F Y11F] | -2.66 |
| YRFHHYRHPKYCG [PADI4_3_D3F D3F] | -4.36 |
| YRDFHYRHPKYCG [PADI4_3_H4F H4F] | -3.79 |
| YRDHWYRHPKYCG [PADI4_3_H5W H5W] | -4.12 |
| YRDHHWRHPKYCG [PADI4_3_Y6W Y6W] | -2.2 |
| YWDHHYRHPKYCG [PADI4_3_R2W R2W] | -2.67 |
| YRDHHYWHPKYCG [PADI4_3_R7W R7W] | 1.07 |
| YRDHHYRWPKYCG [PADI4_3_H8W H8W] | -3.81 |
| YRDHHYRHWKYCG [PADI4_3_P9W P9W] | -2 |
| YRDHHYRHPWYCG [PADI4_3_K10W K10W] | -0.93 |
| YRDHHYRHPKWCG [PADI4_3_Y11W Y11W] | -2.51 |
| YRWHHYRHPKYCG [PADI4_3_D3W D3W] | -3.57 |

| Binder | log2 enrichment score |
| --- | --- |
| YRDWHYRHPKYCG [PADI4_3_H4W H4W] | -3.44 |
| YRDHYYRHPKYCG [PADI4_3_H5Y H5Y] | -4.14 |
| YRDHHYRHPKYCG [PADI4_3_Y6Y Y6Y] | 0 |
| YYDHHYRHPKYCG [PADI4_3_R2Y R2Y] | -2.62 |
| YRDHHYYHPKYCG [PADI4_3_R7Y R7Y] | -0.78 |
| YRDHHYRYPKYCG [PADI4_3_H8Y H8Y] | -3.56 |
| YRDHHYRHYKYCG [PADI4_3_P9Y P9Y] | -2 |
| YRDHHYRHPYYCG [PADI4_3_K10Y K10Y] | -0.51 |
| YRDHHYRHPKYCG [PADI4_3_Y11Y Y11Y] | 0 |
| YRYHHYRHPKYCG [PADI4_3_D3Y D3Y] | -3.73 |
| YRDYHYRHPKYCG [PADI4_3_H4Y H4Y] | -3.97 |
| YRDHHYRHPKYCG [PADI4_3_H5H H5H] | 0 |
| YRDHHHRHPKYCG [PADI4_3_Y6H Y6H] | 0.321 |
| YHDHHYRHPKYCG [PADI4_3_R2H R2H] | -2.21 |
| YRDHHYHHPKYCG [PADI4_3_R7H R7H] | -1.29 |
| YRDHHYRHPKYCG [PADI4_3_H8H H8H] | 0 |
| YRDHHYRHHKYCG [PADI4_3_P9H P9H] | -2.06 |
| YRDHHYRHPHYCG [PADI4_3_K10H K10H] | -1 |
| YRDHHYRHPKHCG [PADI4_3_Y11H Y11H] | -2.81 |
